Hits are enriched below; roughly 11% of the tested compounds scored in any of these assays.
Pf growth 96h: P. falciparum growth inhibition at 96 hours; P. falciparum luciferase reporter growth, 96 h; Potency, µM (series often up to 28.7 µM), for inactives: at the top dose activity change, negative = inhibition, usual class: inhibitors; 320,000 tested, 6.9% active; AID 504834
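Two parasite generations (96 h, 37 C, 5% CO2) of compound exposure in infected erythrocytes (0.05% parasitemia, 2% hematocrit). Luciferase-reporter P. falciparum; decreased luminescence indicates inhibited growth, aimed at apicoplast-acting delayed death.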
HCV inhibitor: blocks hepatitis C virus | 340,000 tested, 3.4% active | Potency, µM (highest dose often 41.8 µM), for the others: top-dose activity change, negative = inhibition, hits mostly inhibitors | Huh7.5.1 HCVcc-Cre infection, luciferase reporter, 44 h | AID 651820
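After 44 h co-culture of compound, cells and HCVcc-Cre (~0.5 moi), substrate is added for 15 min at room temperature and luciferase measured over 15 sec. Cells were seeded at 1,000/well and pre-cultured 4 h.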
AMA1-RON2 inh: disrupts binding of P. falciparum AMA1 to RON2. Potency, µM (doses to about 58.2 µM), inactives show at the highest dose activity change, negative = inhibition, usual class: inhibitors. AlphaScreen AMA1-biotinylated RON2 peptide binding. 360,000 tested, 0.2% active;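 also: 0% = vehicle wells and -100% = peptide control; nearly all actives have a fitted effect of over 45% in size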
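AMA1 (3D7) with his tag at 25 nM final met compounds first, then biotinylated RON2 peptide at 25 nM; detection used donor plus acceptor beads, 10 µg/mL apiece, read by AlphaScreen after 30 min at room temperature.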
Pf growth 48h: P. falciparum growth inhibition at 48 hours (one generation). AID 504832. P. falciparum luciferase growth in erythrocytes, 48 h. 310,000 tested, 5.9% active. Potency, µM (titrated, usually from 28.7 µM), without a hit: top-dose activity change, negative = inhibition, hits mostly inhibitors
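Erythrocytes infected with P. falciparum carrying an integrated firefly luciferase reporter (2% hematocrit, 0.1% parasitemia final) were exposed to compounds in RPMI 1640 with 0.5% Albumax at 37 C, 5% CO2. Growth inhibition was scored as reduced luminescence.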
Numbers without * were called inactive; ? = inconclusive; / = no result shown; [ ] = dose if it differs, or a comment. Calls follow the shape of the dose curve; as a rule, active = well fitted curve in the direction sought with a large enough effect; inconclusive = small, poorly fitted or top-dose-only effect, or another doubt; inactive = no such curve, though single readings can be large; an effect the other way counts as inactive or inconclusive. Unless noted, % is scaled to controls: 0 for no effect and ±100 for the full control effect; potency is read from the fitted curve at half-maximal effect.

SMILES	Pf growth 96h	HCV inhibitor	AMA1-RON2 inh	Pf growth 48h
COc1ccccc1N1CCN(C(=S)Nc2ccc3nc(N4CCOCC4)cc(C)c3c2)CC1	?	3.5µM*	24%	?
Cc1ccccc1Cn1c(CN2CCN(C(=O)c3ccco3)CC2)nc2c1c(=O)n(C)c(=O)n2C	?	12%	7%	?
CNC(=O)/C(C#N)=C/c1c(N2CCN(c3cccc(Cl)c3)CC2)nc2c(C)cccn2c1=O	?	-12%	-20%	-21%
O=C(COC(=O)c1cccnc1Cl)Nc1nc(-c2ccccc2)cs1	80%	2%	-7%	60%
COc1ccc(S(=O)(=O)N2CC(O)CC2C(=O)OCc2nc3sc(C)c(C)c3c(=O)[nH]2)cc1 (stereo unspecified)	18%	22%	-19%	9%
COc1cc(OC)c2c(-c3ccccc3)cc(=O)oc2c1C(CC(=O)N1CCCC1)c1ccc2c(c1)OCO2 (stereo unspecified)	?	?	-17%	9.3µM*
CC(=O)Nc1ccc(S(=O)(=O)c2c(N)n(CCN3CCOCC3)c3nc4ccccc4nc23)cc1	0%	1%	-4%	?
CCCCC(=O)NC(c1ccc(N(CC)CC)cc1)c1ccc2cccnc2c1O (stereo unspecified)	11%	1.4µM*	27%	?
COc1ccc(CCN2C(=S)N(c3ccc(Cl)cc3)C(=O)C2CC(N)=O)cc1OC (stereo unspecified)	12µM*	?	-8%	10µM*
Cc1ccc(SCCNC(=O)/C=C/c2cccc([N+](=O)[O-])c2)cc1	30%	-13%	-20%	21%
O=C(NC1CC1)c1sc2ccccc2c1Cl	0%	-7%	-13%	66%
CN(C)S(=O)(=O)Nc1ccc(Cc2ccncc2)cc1	/	/	-7%	/
O=C(c1ccccc1-n1cccn1)N1CCc2c([nH]c3ccccc23)C1c1ccccn1 (stereo unspecified)	4.7µM*	-8%	2%	?
CCOC(=O)c1cnc2c(OC)cccc2c1Nc1ccc2c(c1)OCCO2	?	?	-4%	2.3µM*
Cc1cc(Nc2ccc(F)cc2)nc(N)n1	9.3µM*	-18%	0%	?
CC(C)c1ccc(NC(=O)c2csnn2)cc1	/	14µM*	1%	184%
COc1ccccc1NC(=O)C1=C(C)NC(SCC(=O)Nc2ccc(C(=O)O)cc2)=C(C#N)C1c1cccs1 (stereo unspecified)	?	4%	5%	?
COC(=O)[C@@]1(Cc2ccc(F)cc2)[C@H]2c3cc(C(=O)N(C)C)n(CCF)c3C[C@H]2CN1C(=O)c1ccccc1	/	/	0%	/
CCCOc1ccc(/C=C/C(=O)N2CCN(C(=O)c3ccco3)CC2)cc1OC	/	/	-15%	/
CCN(CC)C(=O)CSc1nnc(CSc2ncccn2)n1C	10%	15%	-13%	1%
O=C(Nc1ccc(N2CCCC2)c(Cl)c1)c1ccco1	13%	?	-17%	-4%
COC(=O)c1ccc(C23CC4(C2)[C@H](CN(CC2CCCCC2)[C@@H]4c2ccccc2)C3c2ccccc2)cc1 (stereo partly specified)	?	-8%	1%	?
CCCC/C(C)=C/[C@@H](NP(=O)(c1ccccc1)c1ccccc1)c1ccccc1	15µM*	2.8µM*	-3%	?
CC(=O)N1c2ccc(S(=O)(=O)N3CCCC3)cc2CC1C(=O)Nc1cc(C)cc(C)c1 (stereo unspecified)	?	?	-1%	?
Cc1cnc(C(=O)N2CCN(S(=O)(=O)c3cc(C(F)(F)F)cc(C(F)(F)F)c3)CC2)cn1	/	0%	16%	/
SMILES	Pf growth 96h	HCV inhibitor	AMA1-RON2 inh	Pf growth 48h
COc1ccc(S(=O)(=O)N2CCOCC2)cc1NC(=O)COc1ccc2c(C)cc(=O)oc2c1	/	6%	-7%	/
O=C(c1cnn2c1NC(c1ccco1)CC2C(F)(F)F)N1CCN(c2cccc(Cl)c2)CC1 (stereo unspecified)	/	10µM*	-16%	?
COc1cc(OC)cc(C(=O)N(CCCN2C(=O)c3cccc4cccc(c34)C2=O)c2cccc(OC)c2)c1	-99%	-19%	-4%	9.3µM*
CCOC1(OCC)N=C(N)C2(C#N)C(c3ccc(NC(C)=O)cc3)C12C#N (stereo unspecified)	/	20%	-14%	?
CO[C@@]12[C@@H]3N[C@@H]3CN1C1=C(C(=O)C(N)=C(C)C1=O)[C@@H]2COC(N)=O	/	?	-16%	/
COc1ccc(C2=NN(CC(=O)Nc3ccccc3C)C(=O)CC2)cc1	?	?	13%	4.1µM*
CC(C)c1nc2cc(C(=O)N3CCN(c4cnccn4)CC3)ccc2o1	12µM*	-8%	-5%	6%
CN(C=[N+](C)C)c1cccc2c1C(=O)c1ccccc1C2=O	-13%	?	32µM*	9%
O=C(c1cccc2c1C(=O)N(Cc1cccnc1)C2)N1CCN(c2ccccc2)CC1	-12%	-4%	-22%	-13%
COc1ccccc1-c1cn(S(=O)(=O)c2ccc(F)cc2)nc1N	/	10µM*	1%	?
O=[N+]([O-])c1ccc(O)c(/C=N/Nc2ccccn2)c1	?	2.5µM*	44%[11.6 µM]	2.9µM*
Nc1ccc(C(=O)OC2CCOC2=O)cc1[N+](=O)[O-] (stereo unspecified)	27%	18%	3%	1%
CN(Cc1ccccc1)C(=O)Nc1c(Cl)cccc1Cl	/	/	0%	/
CN(C)c1ccc(Cl)cc1N	-19%	6%	7%	-35%[1.15 µM]
COc1cc(/C=C(/NC(=O)c2ccccc2)C(=O)Nc2ccccc2)c([N+](=O)[O-])cc1OC	-38%	?	1%	8%
Cc1ccc(C)c(C(=O)Nc2ccncc2)c1	2.1µM*	-14%	5%	?
COc1ccc2c(c1)-c1nc(/N=C/c3cccc(OC)c3O)sc1CC2	21%	?	5%	50%
OC[C@@H](O)[C@@H](O[C@H]1O[C@H](CO)[C@@H](O)[C@H](O)[C@H]1O)[C@H](O)[C@@H](O)CO	/	18%	6%	/
COC(=O)C1=C(C(=O)OC)SC2(S1)C(C(=O)OC)=C(C(=O)OC)SC1=C2c2cc(C)cc(C)c2NC1(C)C	?	15%	?	5.9µM*
Cc1ccc2ccccc2c1NC(=O)Cn1nnc(-c2cccnc2)n1	0.66µM*	14%	?	25%
CC(CN1CCN(Cc2ccccc2)CC1)c1ccccc1 (stereo unspecified)	-16%	14%	3%	-29%
COc1ccccc1CCNC(=O)CSc1nc(=O)[nH]c2c1CCC2	4%	11%	20%	?
CC(C)c1ccccc1NC(=O)COC(=O)c1cccnc1	13µM*	9%	0%	-10%
